“And” between values parts separate entries of the source, which are not always exact repeats. Equal entries are not always repeated. In all, about 34,000 compounds went through this assay and about 290 (0.85%) showed an effect of 50% or more. The list comes from a sample in which strong results are over-represented; it also holds similar structures and randomly drawn compounds.
Tested on: Plasmodium falciparum
Assay: Plasmodium falciparum sporozoite viability assay
Type: functional, organism-based
Parameters: scale not given: in the data most compounds retested in dose-response had high values

Compound | Percent Effect | Percent Effect (10 mM as filed; unlikely as a test dose)
O=C1NCC2=C1C(c1ccc(O)cc1)Nc1ccccc1N2 (centres undefined) | -23.23% | 
CC(=O)N[C@H]1CCO[C@@H](c2cccc(NC(=O)c3cccc(F)c3)c2)C1 |  | 55.02% and 42.93% and 54.57%
COc1cc(CCC(=O)NC(C)C(=O)O)ccc1OCC(F)(F)F (centres undefined) | -11.4% | 
Cc1nn(C)c(C)c1-c1cnc(C2CCCN(C)C2)cn1 (centres undefined) |  | -21.75% and -20.87% and 0.3933%
CC(C)COCC1CN(Cc2ccco2)Cc2ncn(C)c21 (centres undefined) | 12.26% | 
CC(=O)N1Cc2ccccc2CC1C(=O)Nc1cc(C)ccn1 (centres undefined) |  | 71.78% and 85.23%
O=C(Nc1ccccc1)N1CCc2nc(C(=O)N3CCCC3)sc2CC1 |  | 42.14% and 56.3% and 42.63%
CSc1nnc(CNC(=O)Nc2ccccc2F)n1C | -0.259% | 
Cc1cc(CN2CCN(C(=O)c3sccc3C3CC3)CC2)no1 | 1.531% | 
O=C1[C@H]2CN(S(=O)(=O)C3CC3)C[C@H]2CN1CC1CC1 | 4.506% | 
O=C(c1ccc(OCC2CC2)nc1)N1CCCC(n2cccn2)C1 (centres undefined) | -19.18% | 
CNC(=O)CC1CC2(CCN(S(C)(=O)=O)CC2)c2ccccc21 (centres undefined) | -20.92% | 
COc1ccc(C(=O)N(C)Cc2c(C)noc2C)cn1 | 8.528% | 
Cc1ccc(CNC2CCCN(Cc3noc(C4CC4)n3)C2)s1 (centres undefined) | 14.12% | 
COc1ccccc1OCCC(=O)N1CCCCC1c1nccs1 (centres undefined) | -5.924% | 
COCC(=O)N1CC(c2ccnc(Nc3ccc(C)cn3)n2)C1 |  | 0.1159% and 3.964% and -12.15%
Cn1nccc1CNC(=O)CCn1nc(C(F)(F)F)c(Cl)c1C1CC1 | 10.43% | 
O=C(O)CCCNC(=O)N1CCc2c([nH]c3ccc(Cl)cc23)C1 |  | 31.15% and 28.91%
O=C(c1ccc(C2CCCO2)s1)N1CCN(c2ccccc2F)CC1 (centres undefined) |  | 80.46% and 89.28% and 82.47%
CCCOc1cccc(OCc2ccon2)c1 | -14.79% | 
Cc1cccnc1CNc1cc(N2CCCC2CO)ncn1 (centres undefined) | -13.57% | 
CCc1ocnc1C(=O)N1CCCC1c1noc(C(C)C)n1 (centres undefined) | -5.615% | 
CCC(O)CN1CCN(C(=O)c2sccc2OC)CC1 (centres undefined) | 5.511% | 

Compound | Percent Effect | Percent Effect (10 mM as filed; unlikely as a test dose)
Cc1cc(C(=O)N2CCN(c3ncc4c(n3)CCOC4)CC2)sc1C | -7.443% | 
CCOc1ccc(C(=O)N2CCCC2c2cnn(C)c2)cn1 (centres undefined) | 2.866% | 
Cc1nc(C)c(COc2ccc(S(=O)(=O)N(C)C)cc2)s1 |  | 5.36% and 0% and 2.114%
CCn1c(N)nc2cc(C(=O)NCCc3ccccc3F)cnc21 |  | 83.82% and 65.98%
CCOCc1nn(CC2CC2)c2c1CN(Cc1cccs1)CC2.O=C(O)C(F)(F)F.O=C(O)C(F)(F)F | 6.48% | 
Cc1nc(COc2ccc(N(C)S(C)(=O)=O)cc2)sc1C |  | 53.33% and 78.78% and 74.56%
Cl.Cn1ncc2c1CCCC2NCc1cccc(C(F)(F)F)c1 (centres undefined) | -3.477% | 
CN1C[C@@H](C(=O)N2CCOCC2)[C@@]2(CCc3ccccc3C(=O)N2)C1 | -1.963% | 
CN(C)C(=O)CN1CCC2(CC1)CN(S(C)(=O)=O)Cc1ccccc1O2 | -23.82% | 
O=C(NCc1ccccn1)c1cnc(C2CCCN2)cn1 (centres undefined) | -5.932% | 
CCC(=O)Nc1ccc(N2CCC(OC)CC2)c(C(F)(F)F)c1 | 1.93% | 
Cc1ccc(C(=O)NCC(O)c2cccc(F)c2)c(=O)[nH]1 (centres undefined) | -4.578% | 
CCn1c(C)cc(C(=O)N2CCc3nnc(N)cc3C2)c1C |  | -3.903% and -4.783% and -13.87%
COc1ccc(-c2ccc(C3CNCCO3)nc2)cc1.Cl (centres undefined) |  | 82.18% and 93.08% and 86.88%
CSCC[C@H](N)c1nnc(SCc2cc(C)ccc2C)o1.Cl | -8.516% | 
CC1COCCN1C(=O)COc1cccc(Oc2ccccn2)c1 (centres undefined) |  | -6.319% and -6.647% and 2.396%
COc1ncccc1CN1CCc2[nH]nc(C(=O)N(C)C)c2C1 | 10.07% | 
CC(c1ccccn1)N(C)Cc1cc2cc3c(cc2[nH]c1=O)OCO3 (centres undefined) |  | 18.92% and 31.37% and 23.56%
CN1CCN(C(=O)[C@H]2CC[C@@H]3[C@@H](CCN3Cc3nccs3)O2)CC1 | -3.61% | 
COc1ccc2cc(C3CN(C(=O)C4CCOCC4)CCO3)ccc2c1 (centres undefined) |  | 90.24% and 38% and 72.69%
COc1ccc(CN(C)[C@@H]2CN(C(=O)c3cnn(C)c3)C[C@H]2O)cc1 | 2.355% | 
CN(Cc1nnc(-c2cccs2)o1)Cc1nc2c(s1)CCCC2 |  | 22.52% and 35.26% and 20.64%
CN(Cc1ccncc1)C1CC2(CCN(Cc3ccccn3)CC2)C1 | -12.29% | 

Compound | Percent Effect | Percent Effect (10 mM as filed; unlikely as a test dose)
Cc1noc(C)c1C(=O)NCc1cccnc1N(C)C | 5.354% | 
CCN(CC)c1ccc(NC(=O)NCC2CCOC2)cn1 (centres undefined) |  | -11.53% and -8.697%
COc1ccc(-c2cnc(N(C)C)nc2C2CN(C(C)=O)CCO2)cc1 (centres undefined) | 14.8% | 
CC1CN(CC(=O)Nc2nccs2)CCN1Cc1nccn1C (centres undefined) | -1.162% | 
O=C1COc2cc(OC[C@@H]3CCCN4CCCC[C@H]34)ccc21 | -3.094% | 
COc1cc(N2C[C@@H]3COC[C@]3(COCc3ccccn3)C2)ncn1.O=C(O)C(F)(F)F.O=C(O)C(F)(F)F | 7.967% | 
CC(C)c1nc2c(n1C)CCN(Cc1nc(-c3ccsc3)no1)C2 |  | 73.25% and 58.56% and 70.51%
Cn1cc(-c2nc(CN3CCc4c(ncn4C)C3)cs2)cn1 |  | 16.12% and 15.46% and 16.04%
Cc1nc[nH]c1CN1CCCN(c2nc3ccccc3s2)CC1 |  | 2.478% and -18.14%
CCOC[C@@H]1CC[C@H]2[C@H](CCN2C(=O)c2cnccn2)O1 | -3.07% | 
CN1CCC(CCc2ccnc(Nc3cnccn3)c2)CC1 | -4.215% | 
CC(C)(C)n1ncc2c1CCCC2NCc1cccc2c1OCO2 (centres undefined) |  | 74.58% and 37.95% and 70.91%
COc1cccc(-c2noc(C3CCN(CC4CCCCC4)C3)n2)c1.Cl (centres undefined) |  | -10.94% and -15.38% and -3.133%
NC(=O)C1CCN(Cc2csc(-c3ncccn3)n2)CC1 |  | -22.27% and -16.43% and -15.46%
Cc1cc(CN2CCCC(c3cc(C(F)(F)F)[nH]n3)C2)no1 (centres undefined) | 9.793% | 
Cc1cnn(CC2CCCN2C(=O)c2cc3ccccc3c(=O)[nH]2)c1 (centres undefined) | 2.755% | 
COc1c(C2CCCN2Cc2noc(C(C)C)n2)c(C)nn1C (centres undefined) | 4.307% | 
Cn1c(C2CC2)nc2c1CCN(Cc1nc(-c3ccsc3)no1)C2 |  | 19.95% and 27.05% and 21.39%
O=C1NCCN2CCN(C(=O)NCCc3ccccc3)CC12 (centres undefined) |  | 64.04% and 69.93%
CC(C)Nc1ncnc2c1CCN(C(=O)c1ccc[nH]1)CC2 | -7.967% | 
CCn1c(C)nc2cc(NC(=O)CC3CCCCO3)ccc21 (centres undefined) |  | 43.93% and 40.46% and 65.03%
O=C(NCC1CCCO1)c1nc2c(s1)CCCN2C(=O)C1CC1 (centres undefined) | -5.565% | 
CC(C)N(Cc1nc(-c2cccs2)no1)CC1CCC(=O)N1 (centres undefined) | 3.846% | 

Compound | Percent Effect | Percent Effect (10 mM as filed; unlikely as a test dose)
O=C(O)C(F)(F)F.O=C(O)C(F)(F)F.c1ccc(CN2CCC3(CC2)CCN(c2ccccn2)C3)nc1 | 11.38% | 
CC(=O)N1CCC(c2ccnc(Nc3ccc(C)cn3)n2)C1 (centres undefined) |  | -6.604% and -1.275% and 4.318%
O=C(c1cccnc1)N1Cc2ccccc2OCC1Cn1ccnc1 (centres undefined) | -1.384% | 
Cc1ncc2c(n1)CN(Cc1nnc(-c3occc3C)o1)CC2 |  | 65.26% and 48.37% and 69.52%
O=C(NCCc1cc(N2CCOCC2)nc(NC2CC2)n1)C1CCCO1 (centres undefined) | 11.42% | 
O=C(c1cc(-c2cccnc2)[nH]n1)N1CCCC(c2cnccn2)C1 (centres undefined) | 12.79% | 
OCC1CCCN1c1cc(NCc2ccsc2)ncn1 (centres undefined) | 11.95% | 
CC(C)(C)n1ncc2c1CCCC2NCc1cccc2c1OCCO2 (centres undefined) |  | 39.28% and 33.56% and 65.68%
Cc1nc(-c2nc(C(=O)NC3CC3)c3ccccn23)cn1C(C)C |  | 58.89% and 55% and 41.86%
Cc1nc2c(c(NCCc3nccs3)n1)CCN(CC1CC1)CC2 | -1.253% | 
O=C(Nc1ccc(N2CCCC2)nc1)N1CCc2ccccc2C1 |  | 79.37% and 82.46% and 84.57%
CCN1CCN(Cc2coc(-c3cccc(F)c3)n2)CC1 |  | 64.85% and 77.13% and 53.15%
O=S1(=O)CCC(N(Cc2nc(-c3ccccn3)no2)Cc2cccs2)C1 (centres undefined) | 22.13% | 
O=C(CCCc1nnc(-c2ccccc2)o1)N1CCN(C2CC2)CC1 | 16.07% | 
c1ccc(-c2nccc(N3CCc4c(ncn4C4CC4)C3)n2)cc1 |  | 47.31% and 54.94% and 44.8%
CN(C)CCNC(=O)C1Cc2nc(-c3ccccc3)sc2N1CC1CC1.O=C(O)C(F)(F)F (centres undefined) |  | 63.41% and 51.04% and 49.77%
CCOC[C@H]1CC[C@H]2[C@H](CCN2C(=O)c2cnccn2)O1 | 7.105% | 
CCC1c2ccsc2CCN1C(=O)NCc1ccc(C)nc1 (centres undefined) | 6.154% | 
Cc1cnn(CC2CCCN2CC(=O)Nc2nc(C)cs2)c1 (centres undefined) | 7.289% | 
Cc1n[nH]c(C2CN(C(=O)c3cc4c(s3)CCCC4)CCO2)n1 (centres undefined) |  | 11.47% and -8.902% and 7.352%
